SKKanGAS inh: inhibitors of SKKanGAS S. pyogenes growth in kanamycin (SK-promoter or general growth effect). AID 1662. hit rate 1.3% among 300,000. inhibition, % at 7.5 µM. BacTiter-Glo, 6 h;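 active = mean replicate score, as percent of positive control median, at least 50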;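 also: strain carries kanamycin resistance gene driven by streptokinase promoter and grows in 40 µg/ml kanamycin; loss of luminescence reflects streptokinase promoter inhibition or plain growth inhibition; 0% = median of DMSO wells and 100% = positive control at its reference dose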
TIM10 inh: growth inhibitors of TIM10 yeast strain; S. cerevisiae TIM10 strain growth, BacTiter-Glo luminescence, 24 h; inhibition, % at 10 µM; hit rate 1.4% among 330,000; AID 463195;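 active = inhibition of 40% or more at the single tested concentration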;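 also: wild-type TIM10 isogenic control strain grown at permissive 25 °C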
PfHsp90 yeast 2: growth inhibition of yeast expressing Plasmodium Hsp90; S. cerevisiae expressing PfHsp90, BacTiter-Glo ATP, 48 h; yeast lacking PDR1 and PDR3 efflux regulators; inhibition, % at 9.4 µM; hit rate 0.32% among 310,000; AID 504621;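 active = every replicate shows inhibition above about 80%, whatever the replicate mean, limit read from the data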;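 also: 0% = DMSO neutral controls and 100% = 20 µM radicicol positive controls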
tim23-1 inh: growth inhibitors of tim23-1 mutant yeast. S. cerevisiae tim23-1 growth, BacTiter-Glo luminescence, 24 h. inhibition, % at 20 µM. hit rate 1.3% among 330,000;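 active = growth inhibition of the mutant yeast at or above 50%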;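 also: temperature-sensitive mutant grown at 25 °C; plate controls were DMSO-treated mutant yeast for no effect and medium wells lacking yeast for full effect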
tim10-1 inh: tim10-1 yeast growth inhibition. S. cerevisiae tim10-1 ts strain growth, BacTiter-Glo, 24 h. inhibition, % at 20 µM. hit rate 2.2% among 330,000;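 active = inhibition of at least 40%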;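 also: mutant grown at 25 °C; 0% = DMSO wells with yeast and 100% = wells holding no yeast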
Calb FLC: affects C. albicans growth with fluconazole | C. albicans CaCi-2 (fluconazole-resistant clinical isolate) + fluconazole, Alamar Blue growth, 48 h | growth inhibition, % (test concentration not listed) | hit rate 0.57% among 300,000 | AID 1979;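 active = growth inhibition above about 58% in most replicates, limit read from the data, passing the limit was not always enough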;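 also: all wells also contain fluconazole at 8 µg/ml as a sub-toxic cotreatment; 0% = median of DMSO wells and 100% = median of geldanamycin control wells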
tim10-1 confirm: tim10-1 yeast growth inhibition, confirmed; shares compounds with tim10-1 inh; S. cerevisiae tim10-1 ts strain growth, BacTiter-Glo, 24 h; inhibition, % at 20 µM; hit rate 56% among 7,400;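 active = inhibition of yeast growth at or above a set limit in either of two repeat tests at 20 µM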;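 also: tim10-1 mutant grown at permissive 25 °C to find synthetic lethal compounds; 0% = DMSO yeast wells and 100% = medium wells without yeast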
* marks the source's active call; other numbers are inactive results; ? = inconclusive; . = no result shown. Sampled rows, rich in hits. Any-hit rate of the full collection: about 4.7%.

SMILES	SKKanGAS inh	TIM10 inh	PfHsp90 yeast 2	tim23-1 inh	tim10-1 inh	Calb FLC	tim10-1 confirm
CCCc1nn(C)c(C(=O)Nc2ccc(CC)cc2)c1Cl	2	11	10	20	43*	5	11
O=c1c(O)c(-c2cc(O)c(O)c(O)c2)oc2cc(O)cc(O)c12	.	-20	-2	23	-11	.	.
O=C(NNc1cc(Cl)ccc1Cl)c1cccs1	5	-7	-22	14	8	-1	.
Cc1c(Cl)cccc1NC(=S)N1CCCCCC1	-3	24	-13	29	44*	9	16
O=C(Nc1cc(C(F)(F)F)ccc1-n1cncn1)c1ccc(Br)cc1	2	29	-1	18	19	0	.
CCOc1cc(N2CCOCC2)c(OCC)cc1NC(=O)c1ccc2ccccc2n1	4	17	39	31	45*	1	22
CCCn1c(SCC(=O)Nc2ccccc2C(=O)NC2CC2)n[nH]c1=O	.	8	0	-4	-13	.	.
C/C=C(/C(=C/C)c1ccc(O)cc1)c1ccc(O)cc1	1	39	-14	50	44*	13	43*
O=C(Nc1ccc(C(F)(F)F)cc1)C1CCN(c2cnccn2)CC1	-2	10	23	28	41*	-12	2
CCN(Cc1ccccc1)S(=O)(=O)c1ccc(C(=O)N(CCCN(C)C)c2nc3c(C)c(C)ccc3s2)cc1	27	5	14	28	46*	36	-2
O=C(CSc1nc2ccccc2c(=O)n1-c1ccc(F)cc1)NCc1ccco1	7	14	21	19	21	-8	.
Oc1cccc(/C=N/n2c(C3CCCCC3)n[nH]c2=S)c1	-2	9	27	26	32	12	.
O=C(CSc1nnc(COc2ccc(F)cc2)o1)N1c2ccccc2CCc2ccccc21	2	8	.	25	42*	-5	16
Cc1ccc(C)c(S(=O)(=O)N2CCN(C(=O)c3ccnn3C)CC2)c1	-7	-2	12	6	10	3	.
Cc1ccccc1NC(=S)N/N=C/c1ccc(O)cc1O	16	19	-9	14	19	5	.
CCOC(=O)C1CCCc2c1[nH]c1ccc(Cl)cc21 (stereo not given)	14	20	14	34	43*	6	32*
O=C(COC(=O)Cc1ccsc1)Nc1cccc(F)c1	.	-2	-16	11	4	.	.
Cc1cccc(Sc2ccc([N+](=O)[O-])cc2[N+](=O)[O-])n1	-12	23	-18	46	44*	40	28
COc1cccc(CN2CCN(C(=O)c3ccc(-c4ccccc4)cc3)CC2)c1OC	0	39	0	31	44*	-7	27
Clc1ccccc1Nc1nnc(-c2ccncc2)s1	34	30	66	42	40*	-2	41*
O=C(NCCc1nc2ccccc2[nH]1)c1cc([N+](=O)[O-])cc([N+](=O)[O-])c1	1	10	5	7	21	14	.
CCc1ccc(NC(=O)N(Cc2ccco2)C(C)c2cccs2)cc1 (stereo not given)	0	21	6	30	42*	5	33*
COc1ccc(-c2nc(C)ncc2N=Nc2ccccc2)cc1	-12	-3	-18	29	26	-18	.
COc1cccc(C2NC(c3cccc(OC)c3O)C(C)C(=O)C2C)c1O (stereo not given)	12	-9	-2	9	29	3	.
COc1ccccc1NC(=O)CN1C(=O)NC2(CCCc3ccccc32)C1=O (stereo not given)	.	4	-1	24	16	.	.
SMILES	SKKanGAS inh	TIM10 inh	PfHsp90 yeast 2	tim23-1 inh	tim10-1 inh	Calb FLC	tim10-1 confirm
Cc1ccc(N=c2c([N+](=O)[O-])nn(-c3ccccc3)n2O)c(C)c1	7	37	-4	45	47*	-2	42*
Cc1nc2cc(C(=O)OCC(=O)NC34CC5CC(CC(C5)C3)C4)ccc2n1-c1ccccc1	21	28	-4	34	40*	2	32*
COc1cc(NS(=O)(=O)c2ccc(NC(=O)/C=C/C(=O)O)cc2)nc(OC)n1	1	8	31	-2	5	3	.
CCCCn1c(-c2csc3c2CCC(C)C3)n[nH]c1=S (stereo not given)	1	20	-7	39	51*	-45	25
O=C1C(Cl)=C(Nc2cccc(O)c2)C(=O)N1Cc1ccccc1	18	32	-7	32	42*	4	31*
COc1ccc(OCCC(=O)OCC(=O)NC2CCCCCCC2)cc1	-15	24	-11	38	43*	-18	40*
OC(COc1ccc2ccccc2c1Br)Cn1cnc(-c2ccccc2)c1 (stereo not given)	56*	-6	-25	8	43*	-3	44*
O=C(COC(=O)c1ccccc1SCC(=O)N1CCCC1)NCc1ccccc1	4	-7	11	12	-3	1	.
CC(C)(C)C(=O)[C@@H]1[C@@H]2C(=O)N(C3CCCCC3)C(=O)[C@@H]2[C@H]2c3ccccc3C=CN12	.	26	4	26	40*	.	26
Cc1ccc(C(=O)NCCc2nnc3c(C(F)(F)F)cc(Cl)cn23)o1	-6	-10	-9	-6	-4	17	.
Cc1ccccc1/C=N/n1c(C2CCCCC2)n[nH]c1=S	2	26	-23	40	27	32	.
Cc1cc(=O)oc2cc(OCc3nnc(-c4ccccc4Br)o3)ccc12	.	25	-31	18	44*	.	21
CCC(C)NC(=O)c1c(N)n(/N=C/c2ccccn2)c2nc3ccccc3nc12 (stereo not given)	87*	35	-9	2	42*	0	17
COc1ccc(C(=O)Cn2c(C(C)=O)nc3ccccc32)cc1	.	.	-1	.	.	.	.
COCCN(CCOC)S(=O)(=O)c1ccc(C(=O)Nc2c(C)n(C)n(-c3ccccc3)c2=O)cc1	7	10	11	2	-8	5	.
COC(=O)N1C(=O)[C@@](c2ccccc2)(C2CCCCC2)N1C(=O)OC	-2	-1	-13	-1	50*	-3	45*
CCOc1cc(N2CCOCC2)c(OCC)cc1NC(=O)COC(=O)CCOc1ccc(C)cc1	-9	39	-1	45	41*	9	29*
COc1cc(C(=O)NC(=S)NNC(=O)c2cnccn2)cc(OC)c1OC	15	4	-43	-15	-1	38	.
Cc1nnc(Sc2cc(NCCCO)c([N+](=O)[O-])c3nonc23)s1	?	.	-5	.	.	3	.

Screening data (PubChem BioAssay)
